Compound activity from PubChem BioAssay.
Rows were chosen to be rich in hits. Some 10% of all compounds tested hit in one or more screens of this group.
BAZ2B inh – qHTS Assay for Inhibitors of BAZ2B; AlphaScreen BAZ2B-H3K14Ac peptide displacement; Potency, µM (doses to about 114 µM), for inactives: top-dose activity change, negative = inhibition, usual class: inhibitors; 360,000 compounds, 4.4% hits; also: potency is read from the fitted curve at half-maximal effect; % is scaled to controls: 0 for no effect and ±100 for the full control effect; nearly all actives have a fitted effect of over 60% in size
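Compounds, titrated to a top concentration of 110 uM, were incubated 30 min at room temperature with preformed BAZ2B/acetyl-K14 H3 peptide complex (50 nM each). Proximity signal was measured by AlphaScreen after 20 min with beads.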
CtBP-E1A inh – qHTS Assay for Inhibitors of the CtBP/E1A Interaction; AID 651724, 2012; activity change, % (concentration not given with the values); AlphaScreen GST-E1A/His-CtBP binding, 1536-well; stronger effect = lower value; 340,000 compounds, 0.49% hits; CtBP / adenovirus E1A interaction (AlphaScreen); in the data active = activity change below about -65%; inconclusive = mostly about -30% to -63%; also: % is scaled to controls: 0 for no effect and ±100 for the full control effect
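GST-E1A and His-tagged CtBP (125 nM each as 5X stock) were preincubated with pin-transferred compound for 2 h at 37 °C in the dark, then glutathione donor and nickel acceptor beads were added for 1 h before AlphaScreen reading.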
Six1-Eya2 inh – qHTS Assay for Inhibitors of the Six1/Eya2 Interaction. Homeobox protein SIX1 (Homo sapiens) + Protein phosphatase EYA2 (Homo sapiens), …. AlphaScreen GST-Six1/His-Eya2 binding, biochemical; stronger effect = lower value. activity change, % (concentration not given with the values). 360,000 compounds, 0.56% hits. AID 651725, 2012; in the data active = activity change below about -65%; inconclusive = mostly about -30% to -63%; also: % is scaled to controls: 0 for no effect and ±100 for the full control effect
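GST-Six1 + His-Eya2 (5X stock: 250/500 nM); Tris pH 8.0, 300 mM NaCl, 0.05% BSA, 0.02% Tween 20; GSH donor/Ni acceptor beads; 1 h 37 °C dark; AlphaScreen readout.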
JMJD2A Tudor inh – qHTS Assay for Inhibitors of JMJD2A-Tudor Domain. Lysine-specific demethylase 4A (Homo sapiens), O75164. AlphaScreen JMJD2A-Tudor / H3K4me3 peptide binding. 390,000 compounds, 4.4% hits. Potency, µM (titrated, usually from 114 µM), for inactives: at the highest dose activity change, negative = inhibition, hits mostly inhibitors; also: potency is read from the fitted curve at half-maximal effect; % is scaled to controls: 0 for no effect and ±100 for the full control effect; nearly all actives have a fitted effect of over 50% in size
HP1b binding inh – HTS for Inhibitors of HP1-beta Chromodomain Interactions with Methylated Histone Tails | AID 540317, 2011 | Chromobox protein homolog 1 (Homo sapiens), P83916 | Potency, µM (top dose mostly 114 µM), for inactives: at the top dose activity change, negative = inhibition, most hits filed as inhibitors | 390,000 compounds, 0.56% hits | AlphaScreen HP1-beta / biotin-H3K9me3 peptide binding; also: potency is read from the fitted curve at half-maximal effect; nearly all actives have a fitted effect of over 70% in size
Target sequence (P83916 whole entry, looked up): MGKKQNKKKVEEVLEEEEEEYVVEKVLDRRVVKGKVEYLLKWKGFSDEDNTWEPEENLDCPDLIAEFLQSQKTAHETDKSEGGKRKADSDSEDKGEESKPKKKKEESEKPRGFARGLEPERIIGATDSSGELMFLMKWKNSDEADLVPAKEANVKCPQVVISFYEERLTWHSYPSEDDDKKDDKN
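Compound inhibition of the preformed complex between 50 nM HP1-beta and 50 nM biotinylated H3K9me3 peptide was read by AlphaScreen. Buffer was PBS pH 7.4 with 0.01% Tween-20. Incubations ran 30 min at room temperature, with 10 ug/mL donor/acceptor beads.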
G9a inh – qHTS Assay for Inhibitors of Histone Lysine Methyltransferase G9a. Histone-lysine N-methyltransferase EHMT2 (Homo sapiens), Q96KQ7. G9a H3K9 monomethylation, AlphaScreen, 2 h. Potency, µM (titrated, usually from 102 µM), for the others: top-dose activity, negative = inhibition, hits mostly inhibitors. 350,000 compounds, 8.8% hits; also: potency is read from the fitted curve at half-maximal effect; % is scaled to controls: 0 for no effect and ±100 for the full control effect; nearly all actives have a fitted effect of over 75% in size
Target sequence (Q96KQ7 913-1193 limits assumed): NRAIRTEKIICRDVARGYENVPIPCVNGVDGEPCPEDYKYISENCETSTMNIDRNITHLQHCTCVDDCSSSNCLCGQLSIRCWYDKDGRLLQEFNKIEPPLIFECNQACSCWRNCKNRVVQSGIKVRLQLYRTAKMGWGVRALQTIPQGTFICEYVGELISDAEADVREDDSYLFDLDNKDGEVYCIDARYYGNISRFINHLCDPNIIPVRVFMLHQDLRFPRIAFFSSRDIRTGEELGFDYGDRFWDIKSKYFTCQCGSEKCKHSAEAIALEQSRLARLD
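AlphaScreen read-out: biotin-H3K9 peptide (500 nM) methylation by 20 nM enzyme with 20 uM SAM, 2 h at room temperature after 15 min compound preincubation; anti-monomethyl H3K9 antibody plus donor/acceptor beads, 10 min dark.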
Numbers without * were called inactive; ? = inconclusive; · = no result shown; ! = a repeat was not active; [ ] = dose if it differs, or a comment. Unless noted, calls follow the shape of the dose curve; as a rule, active = well fitted inhibition curve with a large enough effect; inconclusive = small, poorly fitted or top-dose-only effect; inactive = no such curve, though single readings can be large or run the other way.

SMILES | BAZ2B inh | CtBP-E1A inh | Six1-Eya2 inh | JMJD2A Tudor inh | HP1b binding inh | G9a inh
C=CCOc1ccc2ccccc2c1CNn1cn[nH]c1=S | -9.5% | 4.6 | -5.4 | ? | 30.7% | ·
Cc1ccc(-c2nc(CN(Cc3c(C)nn(C)c3C)C(C)C)c(C)o2)o1 | -8.5% | -5.8 | -89.7* | -16.4% | 28.8% | ·
COc1ccc(Cc2nnc(NS(=O)(=O)c3ccc(Cl)cc3)s2)cc1OC | ? | -2.6 | -0.5 | -17.5% | -7.6% | 31.6µM*
COc1ccc(CN(CC2CCCO2)S(=O)(=O)c2ccc(-n3cnnn3)c(OC)c2)cc1 (configuration not stated) | -10.8% | -1.5 | 2.8 | -4.3% | 30.9% | -2.5%
COc1ccc(NC(=O)c2c(NCc3cccc(F)c3)sc3c2CCCC3)c(OC)c1 | 25.1µM* | · | · | ? | ? | 10µM*
C#CCOCCOCCOCCNc1nc(N2CCOCC2)nc(N2CCN(C(=O)[C@H]([C@@H](C)O)n3cc(CCCCN)nn3)CC2)n1 | ? | -0.1 | 5.6 | -15.3% | 19.4% | 44.7µM*
COc1ccc(C2c3ccc4ccccc4c3Oc3ncn4nc(Cc5ccccc5)nc4c32)cc1OC (configuration not stated) | -8.5% | 7.5 | -0.8 | -4.8% | 8.7% | 7.08µM*
CCOC(=O)C1CCCN(CCCc2ccccc2)C1 (configuration not stated) | -2.8% | 2.8 | 2.6 | -1.4% | 47.4% | -11.2%
S=c1[nH]ncn1NCc1cccc(Br)c1 | · | 4.4 | 3.9 | 15.8µM* | 17.6% | ·
O=C(O)C1(C(=O)O)CCC1 | 0.1% | 1.4 | 7.4 | -13.7% | 11.4% | ·
CCOc1ccc(-c2nnc(SCC(=O)Nc3ccc(C)cc3Cl)o2)cc1 | -19.1% | · | · | -25.5% | 58.1% | ?
CC(N)=NCCCC(N)C(=O)O (configuration not stated) | · | · | · | · | · | 23.2%[12.7 µM]
O=C(CSc1nc2ccccc2s1)NC1CCCC1 | -23.3% | 8.6 | -9.0 | -10.5% | 5.0% | 22.4µM*
CCOC(=O)CCc1ccc(NC(=O)/C=C/c2ccc([N+](=O)[O-])o2)cc1 | · | 12.7 | -9.2 | -16.0% | 20.7% | ·
COc1ccc(OC)c(CCNC(=O)c2nc(-c3ccc(Cl)cc3)n3c2CCCCC3)c1 | 15.8µM* | · | · | 28.2µM* | -20.8% | 14.1µM*
CCOc1ccccc1NC(=O)Cn1nc2c3cc(F)ccc3n(Cc3cccc(C)c3)cc-2c1=O | -5.8% | · | · | -4.5% | 26.3% | ?
CCN1CCN(c2oc(-c3ccccc3)nc2S(=O)(=O)c2ccc(C)cc2)CC1 | 50.1µM* | -4.7 | -27.7 | ? | -20.2% | 39.8µM*
Cc1ccc(N2CCN(C(=O)c3cn(C)c4ccc(S(=O)(=O)N(C)C)cc4c3=O)CC2C)cc1 (configuration not stated) | · | · | · | -18.3% | 11.4% | ?
CCC1CCCCN1C(=S)NC(=O)c1ccc(F)c(S(=O)(=O)N2CCOCC2)c1 (configuration not stated) | -37.3% | · | 1.5 | -20.3% | 8.2% | 44.7µM*
Cc1ccc(CNC(=O)c2cc(-c3ccc(Cl)cc3)on2)cc1 | 0.8% | · | · | -16.6% | 21.8% | 8.9%[59 µM]
COc1ccc(-c2sc3ccccc3c2-c2ccc(OCCN3CCCCC3)cc2)cc1 | · | -6.3 | -10.1 | 44.7µM* | -15.0% | ·
CCCCCCCCCCCC(=O)OCC(O)CO (configuration not stated) | · | · | · | · | · | 17.9%[59 µM]
O=C(Nc1nncs1)c1cc(-c2ccco2)nc2ccccc12 | · | -5.0 | ? | ? | 3.1% | ·
S=C(Nc1ccccc1Cl)Nc1ccc(Cl)cc1Cl | -3.4% | 2.9 | 6.7 | -7.9% | 13.8% | -7.4%[59 µM]
Cc1c(C(=O)NN)nn(-c2ccc(Cl)cc2)c(=O)c1C#N | -11.1% | -6.2 | -2.4 | -24.8% | 6.2% | 44.7µM*
SMILES | BAZ2B inh | CtBP-E1A inh | Six1-Eya2 inh | JMJD2A Tudor inh | HP1b binding inh | G9a inh
C/C(=N\N1C(=O)c2ccccc2NC1c1ccco1)c1ccccc1O (configuration not stated) | 70.8µM* | · | -10.5 | ? | ? | -45.0%
O=C1c2cccc(O)c2C(=O)c2c(O)cccc21 | ? | · | · | · | · | 7.94µM*
CN1CCN(c2ncc3nc(-c4ccc(Cl)cc4)c(=O)n(C)c3n2)CC1 | · | · | · | · | · | 3.4%[0.501 µM]
CC(/C=C\c1cccnc1)=C/C(=O)O | 50.1µM*! | 10.5 | -3.6 | 56.2µM*! | -4.5% | -27.3%[59 µM]
COc1ccc2oc(C(=O)Nc3ccc(N4CCOCC4)cc3)c(C)c2c1 | 50.1µM* | -2.8 | -23.0 | ? | -14.7% | 50.1µM*
Cc1ccccc1OCc1ccc(-c2nc(C#N)c(N3CCC(C(N)=O)CC3)o2)o1 | ? | · | · | ? | -5.4% | 10µM*
Cc1cc(=O)[nH]c(-n2ncc(C#N)c2N)n1 | · | -20.9 | -24.4 | 1.58µM* | 12.6% | 2.82µM*
CSCC[C@H](NC(=O)N1CCn2c1nc1ccccc12)C(=O)NC1CC1 | -22.3%[57.1 µM] | · | 1.0 | -11.7% | 21.4% | -32.9%
Cc1noc(C)c1-c1ccc2ncnc(NCc3ccc(Br)cc3)c2c1 | · | · | · | -28.3% | · | ·
COc1cccc(OCc2cc(=O)n3cc(C)sc3n2)c1 | 2.7% | · | · | -7.3% | 36.2% | 8.8%[59 µM]
Cc1cccc(-n2c(SCC(N)=O)nnc2-c2ccccn2)c1C | 17.8µM* | -19.0 | -29.6 | 79.4µM* | 12.8% | -37.1%
S=c1[nH]nc(-c2ccc(Cl)cc2Cl)n1Cc1ccccc1 | -6.3% | -11.4 | -16.3 | 12.6µM* | ? | ?
COc1cc(/C=C/c2nc(C#N)c(N3CCC(C)CC3)o2)cc(OC)c1OC | ? | · | · | -14.5% | 0.6% | ?
CCN1CCN(C(=S)NCC2CCCO2)CC1 (configuration not stated) | 50.1µM* | · | 6.6 | 7.94µM* | ? | 39.8µM*
Cc1ccc(-c2csc3nnc(SCC(=O)N4CCN(Cc5ccccc5)CC4)n23)cc1 | -38.5% | 5.5 | -6.0 | -30.6% | 1.4% | 25.1µM*
CCOC(=O)c1cccc(NC(=O)NCc2ccc3c(c2)CCN3C(=O)CC)c1 | 0.2% | · | · | -18.5% | 18.5%[57 µM] | -13.9%[59 µM]
CCOC(=O)/C=C1\CC(C(=O)OCC)Oc2ccccc21 (configuration not stated) | · | 4.2 | 13.1 | 8.9% | 44.1% | 62.3%
COc1ccc(N2CCN(C(=O)c3cc(-c4ccc(F)cc4)[nH]c3C)CC2)cc1 | 44.7µM* | 0.0 | -21.0 | 44.7µM* | ? | 44.7µM*
O=C(COc1ccc(F)cc1)Nc1ccc(S(=O)(=O)N(Cc2ccccc2)c2ccccc2)cc1 | 10.9% | · | · | -10.3% | 77.5% | 35.7%[59 µM]
